This is an account of results in PubChem BioAssay AID743286 (National Center for Advancing Translational Sciences (NCATS), 2014).

Molecules are shown by their SMILES. Among all 1,100 compounds or so, about 340 (31%) were called active. Not shown: some 40% with an inconclusive outcome. Calls come from the whole dose curve; as a rule, active = well fitted inhibition curve with a large enough effect; inconclusive = small, poorly fitted or top-dose-only effect; inactive = flat fitted curve, though single readings scatter. The list is a sample of the results. Where a call stands in place of a potency, no number is given.
Potency is the fitted concentration of half-maximal effect.

Chain of Phosphatidylinositol 5-phosphate 4-kinase type-2 alpha (Homo sapiens) (P48426 whole entry, looked up): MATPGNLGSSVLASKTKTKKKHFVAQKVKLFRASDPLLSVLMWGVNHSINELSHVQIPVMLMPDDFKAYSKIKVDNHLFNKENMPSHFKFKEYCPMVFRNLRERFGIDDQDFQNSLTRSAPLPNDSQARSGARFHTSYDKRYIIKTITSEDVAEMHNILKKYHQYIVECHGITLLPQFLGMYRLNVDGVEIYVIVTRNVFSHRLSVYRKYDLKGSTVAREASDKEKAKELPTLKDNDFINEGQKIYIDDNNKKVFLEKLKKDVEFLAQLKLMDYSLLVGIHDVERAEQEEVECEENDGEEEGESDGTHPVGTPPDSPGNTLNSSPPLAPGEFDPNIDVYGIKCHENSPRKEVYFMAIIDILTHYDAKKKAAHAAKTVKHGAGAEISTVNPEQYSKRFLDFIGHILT

This assay has as its target Phosphatidylinositol 5-phosphate 4-kinase type-2 alpha (Homo sapiens) (UniProt P48426). As to the kind of experiment: qHTS for Inhibitors of PI5P4K: Confirmation in Primary Assay. Note: nearly all actives have a fitted effect of over 65% in size. Conditions: PI5P4Kalpha enzyme, ADP-Glo luminescence, 60 min; series mostly up to 76.9 µM. In outline: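 Enzyme/substrate mix dispensed, compound transferred by pin tool, ATP (5 microM final) added to start; incubated 60 min RT. ADP-Glo reagent 1 (45 min) then reagent 2 (30 min); luminescence measured.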
(Quantitative high-throughput screening tests each substance at several concentrations.)
Regarding `CCOC(=O)Nc1ccc2c(CNC(C)c3ccccc3OC)cc(=O)oc2c1` (stereo not drawn), the Potency entry was “inactive”. Next, `O=C(Nc1cccc(S(=O)(=O)NC2=NCCCCC2)c1)c1cc(-c2ccco2)nc2ccccc12`: 2.82 µM (active). For `CN(CC(=O)Nc1cccc(F)c1)C(=O)c1cccc(-n2cccc2)c1`, the Potency was 10 µM (active). As for `Cc1cc(NC(=O)CSc2cn(CCNC(=O)c3ccccc3)c3ccccc23)no1`, the Potency was 14.1 µM (active).

Consider `CC(C)(C)[C@H]1C=C(C(=O)N2CCOCC2)O[C@@H](OCc2ccc(CO)cc2)C1`, for which the Potency entry is “inactive”. For the molecule `O=C(CN1CCN(c2ccccc2F)CC1)NCc1ccccc1`, the Potency result was “inactive”. Next, `c1coc(-c2ccc3nncn3c2)c1`: 15.8 µM (active).

For the molecule `O=C(Nc1nnc(-c2ccncc2)o1)c1ccccc1`, the Potency result was “inactive”. As for `c1cc2c(cc1C1=NNC(=NC3CC3)SC1)OCCO2`, the figure is 28.2 µM (active). Next, `COC(=O)CCC(=O)OC1(C)C(=O)C2=CN(CC3CC3)C(c3ccc(OC)cc3)=CC2=C(Br)C1=O` (stereo not drawn): “inactive”; `COC(=O)CNC(=O)C1Cc2ccccc2CN1S(=O)(=O)c1cccs1` (stereo not drawn): “inactive”. With `COc1ccc(Br)cc1C(=O)Nc1cccc(NC(=O)c2ccco2)c1`, the Potency entry was “inactive”. As for `O=C(OCC(=O)N1CCCCCC1)c1ccc(Cl)c(S(=O)(=O)N2CCCC2)c1`, the entry is “inactive”. Next, `Cc1ccc([N+](=O)[O-])cc1NC(=O)CCSc1ccc(Cl)cc1`: “inactive”. For the molecule `CCc1ccc(N2CSC3=C(C#N)C(c4cccs4)CC(=O)N3C2)cc1` (stereo not drawn), the Potency is 12.6 µM (active). In the case of `Cc1cc2[nH]c3c4ccccc4nc(C)c3c2cc1C`, the Potency was 28.2 µM (active). Regarding `N#Cc1c(SCC(=O)Nc2nccs2)sc2c(O)cc(=O)[nH]c12`, the Potency was 15.8 µM (active). As for `COc1cccc(NC(=O)CN(C)C(=O)c2cc(-c3ccco3)nc3ccccc23)c1`, the Potency was 15.8 µM (active).

For the molecule `Cn1nnc2cc(C(=O)NC3CC3)ccc21`, the Potency result is “inactive”. As for `O=C(Nc1ccc(Cl)cc1)Nc1ccccc1CC[N+](=O)[O-]`, the entry is “inactive”; as for `CN(C)S(=O)(=O)c1cccc(C(=O)OCC(=O)Nc2sccc2C(N)=O)c1`, “inactive”. Next, `CC(=O)c1ccc(NC(=O)c2noc3c2CCC3)cc1`: 35.5 µM (active); `CCc1cc(=O)oc2cc(C)c(CN3CCCCC3)c(O)c12`: “inactive”.

`CCCCNC(=O)c1ccc2nc(-c3ccco3)c(-c3ccco3)nc2c1`: the Potency was 12.6 µM (active). Next, `CCc1nnc(NC(=O)c2cc(-c3ccco3)nc3ccccc23)s1`: 3.55 µM (active). Next, `COCc1ccc2oc(C(=O)O)cc2c1`: “inactive”; `CC(C)C(=O)Nc1ccccc1N1CCN(S(C)(=O)=O)CC1`: “inactive”. Consider `Cc1noc(C)c1CCC(=O)N1CCCC(CCC(=O)NCc2ccc(F)c(F)c2)C1` (stereo not drawn), for which the Potency result is “inactive”.
